# Measured values from publication PMC4081100, “A DNA-binding-site landscape and regulatory network analysis for NAC transcription factors in Arabidopsis thaliana”.
# Key:
# Assay in all cases: universal protein binding microarray (PBM); transcription factors of Arabidopsis thaliana; high values mean tight binding
# GST-ANAC092(1-176) = molecular target: T1, GST-ANAC092(1-176) (Arabidopsis thaliana, UniProt Q9FKA0 1-176); conditions: protein: recombinant; tags: GST; chain copies: 2; dsDNA, one strand shown
# T1 sequence: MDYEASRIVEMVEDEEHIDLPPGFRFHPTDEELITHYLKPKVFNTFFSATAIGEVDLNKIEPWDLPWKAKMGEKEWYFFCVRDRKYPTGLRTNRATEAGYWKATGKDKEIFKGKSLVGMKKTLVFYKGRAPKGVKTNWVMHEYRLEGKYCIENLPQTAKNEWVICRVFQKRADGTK
# How it was run: (§1)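 Binding is expressed as the normalised enrichment score (E-score). Proteins carrying a GST tag, whether NAC-domain, full-length or DNA-binding-domain forms, were induced in cells, and zinc acetate was added for zinc-finger proteins. After purification on glutathione–Sepharose 4B and quantification by A280 or anti-GST western blot, each was applied in duplicate at 200 to 500 nM final to custom all-10-mer Agilent 4 × 180K arrays made double-stranded by primer extension. Gapped and ungapped 8-mers were scored.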
# GST-NTL6(1-168) = GST-NTL6(1-168) (Arabidopsis thaliana, UniProt Q9SCK6 1-168); conditions: protein: recombinant; tags: GST; chain copies: 2; dsDNA, one strand shown
# Chain of GST-NTL6(1-168) (Q9SCK6 1-168): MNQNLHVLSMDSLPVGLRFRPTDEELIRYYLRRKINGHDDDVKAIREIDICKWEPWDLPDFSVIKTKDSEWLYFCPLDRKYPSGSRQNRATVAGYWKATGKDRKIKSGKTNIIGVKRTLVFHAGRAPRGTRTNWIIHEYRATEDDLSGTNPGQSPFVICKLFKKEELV
# How it was run: as §1
# GST-ANAC055(1-171) = molecular target: T2, GST-ANAC055(1-171) (Arabidopsis thaliana, UniProt Q9LDY8 1-171); conditions: protein: recombinant; tags: GST; chain copies: 2; dsDNA, one strand shown
# T2 sequence: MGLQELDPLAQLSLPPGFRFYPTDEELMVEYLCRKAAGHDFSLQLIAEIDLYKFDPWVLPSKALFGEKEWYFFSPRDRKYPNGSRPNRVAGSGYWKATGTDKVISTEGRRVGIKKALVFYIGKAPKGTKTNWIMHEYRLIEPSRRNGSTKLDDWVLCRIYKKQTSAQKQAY
# How it was run: as §1
# GST-ATAF1 NAC domain = molecular target: T3, GST-ATAF1 NAC domain (Arabidopsis thaliana, UniProt Q39013 7-158); conditions: protein: recombinant; tags: GST; chain copies: 2; dsDNA, one strand shown
# T3 sequence: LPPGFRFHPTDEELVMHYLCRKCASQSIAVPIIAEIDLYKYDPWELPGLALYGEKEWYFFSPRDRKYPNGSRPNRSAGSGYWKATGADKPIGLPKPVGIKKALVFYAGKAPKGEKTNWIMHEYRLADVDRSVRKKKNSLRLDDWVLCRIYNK
# How it was run: as §1
# [1] = molecular target: T4, GST-ANAC092(1-285) full length (Arabidopsis thaliana, UniProt Q9FKA0 1-285); conditions: protein: recombinant; tags: GST; chain copies: 2; dsDNA, one strand shown
# T4 sequence: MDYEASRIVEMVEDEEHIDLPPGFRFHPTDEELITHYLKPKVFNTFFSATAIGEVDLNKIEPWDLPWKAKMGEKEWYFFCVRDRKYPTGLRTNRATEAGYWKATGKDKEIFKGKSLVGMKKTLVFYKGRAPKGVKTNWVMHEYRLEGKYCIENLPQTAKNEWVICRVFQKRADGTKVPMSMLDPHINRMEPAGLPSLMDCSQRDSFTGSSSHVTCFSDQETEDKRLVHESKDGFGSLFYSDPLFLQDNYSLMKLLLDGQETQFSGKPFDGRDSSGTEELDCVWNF
# How it was run: as §1
# GST-NST2(1-184) = molecular target: T5, GST-NST2(1-184) (Arabidopsis thaliana, UniProt Q9M274 1-184); conditions: protein: recombinant; tags: GST; chain copies: 2; dsDNA, one strand shown
# T5 sequence: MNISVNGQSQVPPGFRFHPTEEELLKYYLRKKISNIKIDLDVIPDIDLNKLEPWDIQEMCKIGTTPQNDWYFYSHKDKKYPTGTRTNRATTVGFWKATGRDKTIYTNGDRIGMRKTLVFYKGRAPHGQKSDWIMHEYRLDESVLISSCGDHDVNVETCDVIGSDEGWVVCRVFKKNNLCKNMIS
# How it was run: as §1
# GST-NTL8 NAC domain = molecular target: T6, GST-NTL8 NAC domain (Arabidopsis thaliana, UniProt Q9XIN7 14-156); conditions: protein: recombinant; tags: GST; chain copies: 2; dsDNA, one strand shown
# T6 sequence: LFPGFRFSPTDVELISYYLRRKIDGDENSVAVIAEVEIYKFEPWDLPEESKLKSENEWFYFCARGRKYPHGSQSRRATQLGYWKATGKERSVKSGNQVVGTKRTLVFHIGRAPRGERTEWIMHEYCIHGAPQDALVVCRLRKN
# How it was run: as §1
# GST-SND1(1-203) = molecular target: T7, GST-SND1(1-203) (Arabidopsis thaliana, UniProt Q9LPI7 1-203); conditions: protein: recombinant; tags: GST; chain copies: 2; dsDNA, one strand shown
# T7 sequence: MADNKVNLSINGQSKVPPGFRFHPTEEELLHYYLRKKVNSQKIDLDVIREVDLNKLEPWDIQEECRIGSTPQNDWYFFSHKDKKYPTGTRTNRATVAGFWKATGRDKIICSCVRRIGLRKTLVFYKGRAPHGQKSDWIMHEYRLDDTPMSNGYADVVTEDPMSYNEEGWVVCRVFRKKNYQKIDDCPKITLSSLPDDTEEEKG
# How it was run: as §1
# GST-VND3 NAC domain = molecular target: T8, GST-VND3 NAC domain (Arabidopsis thaliana, UniProt Q9FH59 12-162); conditions: protein: recombinant; tags: GST; chain copies: 2; dsDNA, one strand shown
# T8 sequence: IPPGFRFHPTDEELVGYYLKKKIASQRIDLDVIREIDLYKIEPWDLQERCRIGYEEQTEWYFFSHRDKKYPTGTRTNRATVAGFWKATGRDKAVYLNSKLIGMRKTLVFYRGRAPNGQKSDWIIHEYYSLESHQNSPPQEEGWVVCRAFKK
# How it was run: as §1
# GST-ANAC019 NAC domain = molecular target: T9, GST-ANAC019 NAC domain (Arabidopsis thaliana, UniProt Q9C932 14-162); conditions: protein: recombinant; tags: GST; chain copies: 2; dsDNA, one strand shown
# T9 sequence: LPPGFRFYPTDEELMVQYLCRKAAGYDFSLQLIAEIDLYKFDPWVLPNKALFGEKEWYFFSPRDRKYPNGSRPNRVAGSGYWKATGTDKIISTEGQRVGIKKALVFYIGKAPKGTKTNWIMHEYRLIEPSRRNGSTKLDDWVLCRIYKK
# How it was run: as §1
# GST-NAP(1-166) = molecular target: T10, GST-NAP(1-166) (Arabidopsis thaliana, UniProt O49255 1-166); conditions: protein: recombinant; tags: GST; chain copies: 2; dsDNA, one strand shown
# T10 sequence: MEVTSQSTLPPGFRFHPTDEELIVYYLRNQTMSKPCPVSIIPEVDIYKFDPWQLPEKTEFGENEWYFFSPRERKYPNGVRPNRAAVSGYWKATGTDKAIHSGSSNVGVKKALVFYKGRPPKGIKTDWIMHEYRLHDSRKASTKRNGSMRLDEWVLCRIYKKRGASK
# How it was run: as §1
# GST-WRKY1(266-371) = GST-WRKY1(266-371) (Arabidopsis thaliana, UniProt Q9SI37 266-371); conditions: protein: recombinant; tags: GST; dsDNA, one strand shown
# Chain of GST-WRKY1(266-371) (Q9SI37 266-371): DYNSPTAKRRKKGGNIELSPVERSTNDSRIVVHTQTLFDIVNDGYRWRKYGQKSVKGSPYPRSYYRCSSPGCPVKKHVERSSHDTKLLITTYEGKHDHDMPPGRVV
# How it was run: as §1
# GST-VND7 NAC domain = molecular target: T11, GST-VND7 NAC domain (Arabidopsis thaliana, UniProt Q9C8W9 9-158); conditions: protein: recombinant; tags: GST; chain copies: 2; dsDNA, one strand shown
# T11 sequence: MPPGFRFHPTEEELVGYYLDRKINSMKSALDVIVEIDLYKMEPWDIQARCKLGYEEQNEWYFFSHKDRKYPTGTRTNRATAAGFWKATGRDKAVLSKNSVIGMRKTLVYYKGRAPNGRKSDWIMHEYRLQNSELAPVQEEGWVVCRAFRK
# How it was run: as §1
Sequence,binding signal (GST-ANAC092(1-176)),binding signal (GST-NTL6(1-168)),binding signal (GST-ANAC055(1-171)),binding signal (GST-ATAF1 NAC domain),binding signal [1],binding signal (GST-NST2(1-184)),binding signal (GST-NTL8 NAC domain),binding signal (GST-SND1(1-203)),binding signal (GST-VND3 NAC domain),binding signal (GST-ANAC019 NAC domain),binding signal (GST-NAP(1-166)),binding signal (GST-WRKY1(266-371)),binding signal (GST-VND7 NAC domain)
ATAAGGAA,0.118 E-score,0.423 E-score,0.0899 E-score,0.129 E-score,0.217 E-score,0.136 E-score,0.332 E-score,0.201 E-score,0.152 E-score,–,–,–,–
TCACGCCA,0.436 E-score,–,0.156 E-score,0.178 E-score,0.454 E-score,0.263 E-score,–,0.358 E-score,0.0902 E-score,0.223 E-score,0.0509 E-score,–,–
ACGTTATC,0.384 E-score,–,0.0511 E-score,0.17 E-score,0.431 E-score,0.299 E-score,–,0.423 E-score,0.208 E-score,–,0.162 E-score,–,–
CAAGTCAG,–,–,–,–,0.11 E-score,–,–,0.0706 E-score,0.0527 E-score,–,–,0.417 E-score,–
CCAAGCAA,0.31 E-score,0.309 E-score,0.0877 E-score,0.0528 E-score,0.356 E-score,0.295 E-score,0.0676 E-score,0.405 E-score,0.119 E-score,0.147 E-score,–,–,–
GCTAAGTA,–,0.429 E-score,–,–,–,–,–,0.121 E-score,0.0851 E-score,–,0.0551 E-score,–,–
AGCGTCAA,0.0554 E-score,–,–,0.0689 E-score,0.158 E-score,0.135 E-score,0.12 E-score,0.246 E-score,–,–,0.0978 E-score,0.408 E-score,0.0921 E-score
CACTCAAC,0.4 E-score,0.0871 E-score,0.139 E-score,0.0909 E-score,0.424 E-score,0.237 E-score,–,0.243 E-score,0.089 E-score,0.151 E-score,–,–,–
GTCAATTA,–,–,0.0852 E-score,0.202 E-score,0.159 E-score,0.147 E-score,–,0.122 E-score,0.104 E-score,–,–,0.42 E-score,–
ACTTTCCT,–,0.292 E-score,0.171 E-score,0.0923 E-score,0.0813 E-score,0.144 E-score,0.4 E-score,0.145 E-score,–,–,–,0.171 E-score,0.121 E-score
TCCGTCAA,–,–,–,–,–,–,–,0.063 E-score,0.105 E-score,0.0961 E-score,–,0.412 E-score,–
ACAGGGAA,0.128 E-score,0.239 E-score,0.0748 E-score,–,–,0.0924 E-score,0.409 E-score,0.108 E-score,0.115 E-score,–,0.0751 E-score,–,–
AAGGTAAG,0.0968 E-score,0.306 E-score,–,0.11 E-score,0.225 E-score,0.144 E-score,0.402 E-score,0.2 E-score,0.113 E-score,0.175 E-score,–,–,–
AAGTCATC,–,0.233 E-score,0.0818 E-score,–,0.213 E-score,0.089 E-score,0.0978 E-score,0.242 E-score,–,–,0.0606 E-score,0.406 E-score,0.11 E-score
CCCTCCCC,0.299 E-score,0.353 E-score,–,0.121 E-score,0.308 E-score,0.169 E-score,0.336 E-score,0.405 E-score,–,0.226 E-score,–,0.0672 E-score,0.198 E-score
AGGGAAAC,0.0845 E-score,0.115 E-score,–,0.0887 E-score,0.071 E-score,–,0.482 E-score,0.0839 E-score,0.0608 E-score,0.0754 E-score,0.14 E-score,–,–
CAGGGAAA,0.141 E-score,0.0693 E-score,–,–,0.102 E-score,–,0.407 E-score,0.0967 E-score,0.0593 E-score,0.115 E-score,–,–,–
CCGTCAAA,–,–,–,–,–,–,–,0.148 E-score,0.0953 E-score,0.164 E-score,–,0.409 E-score,–
